Results: PubChem BioAssay AID686979 (National Center for Advancing Translational Sciences (NCATS), 2013)
Values joined by “and” are separate entries in the source; they are usually repeats but may differ in a detail not shown here. Identical values can stand only once. Out of some 420,000 compounds screened, about 50,000 (12%) were called active. Inconclusive results (about 26%) are left out. Calls follow the shape of the dose curve; as a rule, active = well fitted inhibition curve with a large enough effect; inconclusive = small, poorly fitted or top-dose-only effect; inactive = flat fitted curve, though single readings scatter. Shown is part of a subset that was picked to be rich in actives. The source holds several records for some structures; these can differ, active in one and inactive in another.

experiment: qHTS for Inhibitors of human tyrosyl-DNA phosphodiesterase 1 (TDP1): qHTS in cells in presence of CPT; details: chicken DT40 Tdp1-/-;hTDP1 cells + 20 nM CPT, ATP luminescence, 48 h; series mostly up to 46.2 µM; activity change, negative = growth inhibition: at the top concentration; also: nearly all actives have a fitted effect of over 55% in size
Text: Human tyrosyl-DNA phosphodiesterase 1 (TDP1) is a novel repair gene, and we propose to use it as a new target for anticancer drug development. TDP1 is not an essential protein, but under treatment with topoisomerase I poison (camptothecin: CPT), TDP1 works as a critical factor for cell survival. To directly identify novel TDP1 inhibitors active in a cellular environment, we have knocked-out the Tdp1 gene in chicken DT40 cells (Tdp1-/-) and generated a complemented counterpart cells that contains a stable transfection of the human TDP1 gene (Tdp1-/-;hTDP1 cells). For the primary screen, Tdp1-/-;hTDP1 cells will be exposed to small molecules in the presence or absence of CPT, and their growth kinetics will be evaluated after 48 hours by measuring ATP activity. […] The hit compounds will then be evaluated in the presence or absence of CPT using Tdp1-/- cells. […] In tertiary assays, biochemical gel-based assays will be used to assess whether the hit compounds specifically target TDP1. To this end, we have screened this cell line against the MLSMR in two primary screens. In one screen we add CPT and in the other we screen in the absence of CPT; this AID represents the screen where CPT was present. NIH Chemical Genomics Center [NCGC] NIH Molecular Libraries Probe Centers Network [MLPCN] MLPCN Grant: MH095538 Assay Submitter (PI): Yves Pommier, NCI
DT40-hTDP1 cells with 20 nM Camptothecin (add 20 microL of 1 mM CPT stock in 1 L of cell culture medium) were dispensed at 400 cells/5microL/well in tissue culture treated 1536-well white wall/solid bottom assay plates (Greiner Bio-One North America, NC, U.S.A.) using a Multidrop Combi 8 channel dispenser (Thermo Fisher, Waltham, MA, USA). 23 nL compounds and controls were transferred using the pin tool (Kalypsys, San Diego, CA, USA) to the assay plates. The assay plates were then incubated at 37 masculineC for a minimum 48 hr. Three microL of Cell Titer Glo solution was added to the plates and incubated at RT in dark for 30 min. Luminescence was read using ViewLux (Perkin Elmer) with 1 sec exposure slow speed, high gain and 2x binning.
% is scaled to controls: 0 for no effect and ±100 for the full control effect; potency is read from the fitted curve at half-maximal effect.

Structure (SMILES)	activity change, negative = growth inhibition	Potency
NC(=O)NC(=O)C(OC(=O)CCNS(=O)(=O)c1ccccc1)c1ccccc1 (stereo not drawn)	1.03% (inactive)	
CC(C)(C)NC(=O)COC(=O)c1cc(Br)ccc1Cl		inactive
O=C(COCc1cc(-c2ccc3c(c2)OCO3)on1)N1CCN(c2cccc(Cl)c2)CC1		inactive and 18.4 µM (active)
CC(=O)N1C[C@@H](CO)[C@@H](N(C)C(=O)c2ccco2)C[C@H]1c1ccccc1	3.01% (inactive)	
O=C1OC(c2ccc(Cl)cc2)=N/C1=C\c1cccnc1	-25.1% (inactive)	
CCCCn1c(N)c(N(CCC(C)C)C(=O)c2ccc([N+](=O)[O-])o2)c(=O)[nH]c1=O	-28.3% (inactive)	
COc1ccc(NC(=O)CCn2ccnc2)c(OC)c1	-1.43% (inactive)	
CCc1nc2ccc(C(=O)N3CCC(O)(Cc4ccccc4)CC3)cn2c1N(C)C(=O)Cc1ccccc1	-29.7% (inactive)	
O=C1CCCN1C(=O)COc1ccc([N+](=O)[O-])cc1	10.3% (inactive)	
CCOc1ccc(C2C(C#N)=C(N)N(N(C)C)C3=C2C(=O)CCC3)cc1 (stereo not drawn)	-4.52% (inactive)	
O=C(OCC1OC(Oc2ccc(O)cc2)C(O)C(O)C1O)c1ccccc1 (stereo not drawn)	-20% (inactive)	
O=[N+]([O-])c1ccc(CN2CC(N3CCC(c4ccccc4)CC3)CS2(=O)=O)cc1 (stereo not drawn)		18.4 µM (active)
COc1ccc(/C=N/Nc2ccccc2C(=O)O)cc1	-1.82% (inactive)	
CC1CCN(c2nc3c(c(=O)[nH]c(=O)n3C)n2CCCc2ccccc2)CC1		16.4 µM (active)
COc1ccc(NC(=O)C[C@H]2C(=O)N(CCc3ccccc3)C[C@@H]2C)cc1	-20.8% (inactive)	
COCC1CCN(C(=O)c2ccc3oc(Cc4ccccc4)nc3c2)C1 (stereo not drawn)	1.38% (inactive)	
CC(=O)c1ccc(N2CCN(C(=O)CCc3ccccc3)CC2)cc1	-20.4% (inactive)	
OCCNc1nc(Nc2ccc(Cl)c(Cl)c2)nc2ccccc12		18.4 µM (active)
Cc1ccc(S(=O)(=O)N2CCC(=O)N([C@H](COCc3ccccc3)C(C)C)CC2)cc1	-24.5% (inactive)	
CCc1noc(C)c1C(=O)Nc1nc2ccc(OC)cc2s1	13.8% (inactive)	
N#CCCN(C(=O)COC(=O)c1ccc2c(c1)OCCO2)c1ccccc1	-0.784% (inactive)	
COC(=O)c1ccc(NC(=O)CSc2nnc(CNc3ccc(OC)cc3)n2C)cc1	5.11% (inactive)	
Cc1cccn2c(=O)c(/C=C(\C#N)S(=O)(=O)c3ccc(Cl)cc3)c(N3CCC(C(N)=O)CC3)nc12	0.471% (inactive)	

Structure (SMILES)	activity change, negative = growth inhibition	Potency
COc1cccc(S(=O)(=O)NCc2ccc(C(=O)NCc3ccccn3)cc2)c1		0.92 µM (active)
CC(C(=O)NC1CCS(=O)(=O)C1)N1C(=O)/C(=C/c2ccc(Cl)cc2)SC1=S (stereo not drawn)	-27.2% (inactive)	
COc1ccc(NC(=O)CN(C)C(=O)c2cc(C)oc2C)cc1	3.81% (inactive)	
COc1ccc(CCN2C(=O)N(c3cccc(OC)c3)C(=O)C2CC(=O)Nc2ccccc2)cc1 (stereo not drawn)		18.4 µM (active)
COCCNC(=O)CN(Cc1ccco1)C(=O)CCC(=O)Nc1nccs1	1.07% (inactive)	
C/C(=N\NC(=O)OC(C)(C)C)c1ccc[nH]1	-10.6% (inactive)	
Nc1ncnc2c1ncn2[C@@H]1O[C@H](CNCc2cccn2-c2nccs2)[C@@H](O)[C@H]1O	-14.9% (inactive)	
N#CC1(NC(=O)COC(=O)CSc2ccc(F)cc2)CCCCC1	-20.6% (inactive)	
CCC(=O)Nc1ccccc1N1CCN(S(C)(=O)=O)CC1	-17.6% (inactive)	
COC1=C/C(=C/c2c(N)n3nc(CC(=O)N4CCOCC4)sc3nc2=O)C=CC1=O	-0.843% (inactive)	
Cc1cc(C)cc(OCC(=O)NNC(=O)CCN2C(=O)c3ccccc3C2=O)c1	-4.21% (inactive)	
Cc1c(CC(=O)NCCCCCC(=O)O)c(=O)oc2cc3occ(-c4ccccc4)c3cc12	11.6% (inactive)	
O=c1[nH]cnc2c1c(-c1ccccc1)cn2-c1ccc(F)cc1	-11.8% (inactive)	
Nc1ccc(N=Nc2ccccc2Cl)c(N)n1	-8.19% (inactive)	
COc1ccc(CNc2nccs2)cc1	-19.3% (inactive)	
COC(=O)N(NC(=O)C(O)(C(C)C)C(C)C)c1ccccc1	23.2% (inactive)	
COc1ccccc1C(=O)COC(=O)CSCC(=O)Nc1cc(C)on1	-16.7% (inactive)	
CCOC(=O)Nc1ccccc1N1C(=O)c2ccccc2C1=O	-2.91% (inactive)	
O=C1CCNCCN1[C@H](CO)Cc1ccccc1	0.73% (inactive)	
O=C(Nc1cccc2ccccc12)c1onc2c1CCCC2		10.3 µM (active)
COc1ccccc1CNC(=O)C1CCN(C(=O)[C@@H]2Cc3ccccc3CN2)CC1	-4.36% (inactive)	
CCOC(=O)CN(C(=O)COc1nc(-c2ccccc2)cc(C)c1C#N)c1ccc(F)cc1	-24.9% (inactive)	
Cn1c(N)cc(=O)n(C)c1=S	-6.81% (inactive)	

Structure (SMILES)	activity change, negative = growth inhibition	Potency
O=C1CCN(C(=S)NCCc2ccccc2)CC1	0.277% (inactive)	
CS(=O)(=O)c1ccc2nc(NC(=O)CN3CCCCCC3)sc2c1	-8.7% (inactive)	
CC(C)c1ccc(NC(=O)c2cc(S(=O)(=O)N3CCc4ccccc4C3)ccc2F)cc1	-23% (inactive)	
Cc1ccnc(NC(=O)c2ccoc2C)c1	-5.15% (inactive)	
O=C(O)CC1(CC(=O)Nc2cccc(C(F)(F)F)c2)CCCC1	-2.74% (inactive)	
CCOc1cc(N2CCOCC2)c(OCC)cc1NC(=O)c1ccc(C)s1		9.2 µM (active)
O=C(CCc1nc2ccccc2c(=O)[nH]1)OCC(=O)c1cccc(Cl)c1	-1.52% (inactive)	
Cc1ccc(CSc2ccc(S(=O)(=O)N3CCCCC3)cn2)cc1	-0.899% (inactive)	
CC(C)CCN1CCC(C)(NC(=O)c2ccccc2)C1=O (stereo not drawn)	-24.9% (inactive)	
Cc1csc(NC(=S)Nc2cccc(Cl)c2)n1		1.64 µM (active)
O=C(c1cc2ccccc2o1)N1CCN(S(=O)(=O)c2ccc(Cl)s2)CC1		18.4 µM (active)
Nc1nc2ncccn2c1-c1ccccc1	6.86% (inactive)	
CN(Cc1ccccc1Cl)C(=O)C1CCC(=O)N(CCc2cccc(F)c2)C1 (stereo not drawn)	-24% (inactive)	
Cc1ccccc1-n1nnnc1SCCCC(=O)c1ccc(F)cc1	-22.2% (inactive)	
O=C(CCNC(=O)c1ccccc1)NN=Cc1ccc(Br)o1	0.385% (inactive)	
O=C(NCCCc1ccccc1)c1cc(COc2c(F)cccc2F)on1	-17.7% (inactive)	
O=C(Nc1cc(Cl)cc(Cl)c1)c1ccc2c(c1)N(Cc1cccc(Cl)c1)C(=O)c1ccccc1S2=O (stereo not drawn)		3.66 µM (active)
Cc1cccc(-n2nc3c(c2NC(=O)c2ccc(Br)o2)CSC3)c1C	-18.8% (inactive)	
COc1cc(-c2noc(-c3ccc(N4CCCC4)c([N+](=O)[O-])c3)n2)cc(OC)c1OC	-2.73% (inactive)	
CCC1(C(=O)c2ccccc2)C(c2cccc([N+](=O)[O-])c2)C1(C(=O)OC)C(=O)OC (stereo not drawn)		23.1 µM (active)
COc1cc(NS(=O)(=O)c2ccc(NC(=S)NC(=O)c3ccc(Br)cc3)cc2)ncn1	-7.13% (inactive)	
C=CC[C@H](CC(=O)N(CCO)Cc1ccccc1)C(=O)N[C@@H](COC(=O)[C@@H](CC=C)Cc1ccc(F)cc1)Cc1ccccc1		23.1 µM (active)
